Results filed as inconclusive are left out. Where a call stands in place of a potency, no number is given. Activity calls are given as the source filed them. Calls come from the whole dose curve; as a rule, active = well fitted curve in the direction sought with a large enough effect in the repeat runs; inconclusive = weak or mixed curves; inactive = no such curve, though single readings can be large; an effect the other way counts as inactive or inconclusive.

The nature of the first assay: qHTS assay to identify small molecule antagonists of the retinoic acid receptor (RAR) signaling pathway (AID 1159552; note: nearly all actives have a fitted effect of over 50% in size; note: potency is the fitted concentration of half-maximal effect). The following applies: C3RL4 RARE luciferase reporter, retinol-stimulated, 6 h; series mostly up to 92.4 µM. In outline: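 Luminescent RARE reporter read-out in C3RL4 cells: 6 hr co-treatment at 37 C of test compounds with retinol at 1 uM final. Cells plated overnight beforehand; luciferase reagent incubated 30 min at room temperature before reading.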
Consider `CCCCCCOC(=O)CCC`, for which the Potency result was “inactive”.

Turning to `C=CC(=O)OCC(C)OCC(C)OCC(C)OC(=O)C=C` (configuration not stated), the Potency is 61.1 µM (active).

As for `N=C(N=C(N)N)N1CCOCC1`, the Potency entry is “inactive”.

With `Cc1ccc(O)c([C@H](CCN(C(C)C)C(C)C)c2ccccc2)c1`, the Potency entry is “inactive”.

On to `C1CCC2OC2C1` (configuration not stated), for which the Potency entry is “inactive”.

With `CCOC(=O)CC(=O)c1cc(F)c(Cl)nc1Cl`, the Potency result is “inactive”.

In the case of `Oc1ccc2c(c1)OCO2`, the Potency result is “inactive”.

Regarding `CCN(CC)CCOC(=O)C1(c2ccccc2)CCCC1`, the Potency entry was “inactive”.

Take `O=C1CCCCCO1`: the Potency entry is “inactive”.

`CC(C)CCCCCCOC(=O)c1ccc(C(=O)OCCCCCCC(C)C)c(C(=O)OCCCCCCC(C)C)c1`: the Potency result is “inactive”.

Regarding `CC(C)(C)c1ccc(OCC2CO2)cc1` (configuration not stated), the Potency result is “inactive”.

For `COC(Cc1ccccc1)OC`, the Potency result was “inactive”.

`O=C(c1ccccc1)c1ccc2n1CCC2C(=O)O` (configuration not stated): the Potency entry is “inactive”.

Take `CC(Cc1cccc(C(F)(F)F)c1)NCCOC(=O)c1ccccc1` (configuration not stated): the Potency entry was “inactive”.

With `N#CCc1cccc(C(F)(F)F)c1`, the Potency result is “inactive”.

Consider `SC1CCCC1`, for which the Potency entry was “inactive”.

With `O=C(NS(=O)(=O)/C=C/c1cccs1)c1ccc(F)cc1Br`, the Potency entry was “inactive”.

For `CC(=O)CC(=O)c1ccccc1`, the Potency result is “inactive”.

On to `COc1ccc([C@@H]2Sc3ccccc3N(CCN(C)C)C(=O)[C@@H]2OC(C)=O)cc1`, for which the Potency result is “inactive”.

As for `CCOC(=O)C1=C(C)NC(C)=C(C(=O)OC)C1c1cccc([N+](=O)[O-])c1` (configuration not stated), the Potency entry was “inactive”.

Regarding `N#Cc1cc2ccccc2c2ccccc12`, the Potency entry is “inactive”.

In the case of `CCCCOC(O)CC` (configuration not stated), the Potency result is “inactive”.

For `C1=Cc2ccccc2C1`, the Potency entry was “inactive”.

With `CN(C)CC/C=C1\c2ccccc2COc2ccccc21`, the Potency is 21.1 µM (active).

For the molecule `Cc1cc(O)ccc1N`, the Potency result was “inactive”.

`CCCCCCCCCCCCCCCBr`: the Potency result is “inactive”.

As to `N#Cc1c(F)cccc1F`, the Potency result was “inactive”.

Turning to `CN(C)CCCNCCCN`, the Potency result is “inactive”.

Another assay in a line: qHTS assay to identify small molecule agonists of the retinoic acid receptor (RAR) signaling pathway (AID 1159553). Note: potency is the fitted concentration of half-maximal effect. The following applies: C3RL4 RARE luciferase reporter, agonist, 6 h; series mostly up to 73.3 µM. In outline:
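In this cell-based screen, 1,000 C3RL4 cells per well were cultured overnight, dosed with test chemicals in DMSO for 6 hr, and assessed for RARE luciferase luminescence.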
Regarding `CCCCCCOC(=O)CCC`, the Potency result is “inactive”.

As to `N=C(N=C(N)N)N1CCOCC1`, the Potency result was “inactive”.

`Cc1ccc(O)c([C@H](CCN(C(C)C)C(C)C)c2ccccc2)c1`: the Potency entry was “inactive”.

Consider `C1CCC2OC2C1` (configuration not stated), for which the Potency result was “inactive”.

With `CCOC(=O)CC(=O)c1cc(F)c(Cl)nc1Cl`, the Potency result is “inactive”.

For the molecule `Oc1ccc2c(c1)OCO2`, the Potency entry was “inactive”.

Regarding `CCN(CC)CCOC(=O)C1(c2ccccc2)CCCC1`, the Potency entry was “inactive”.

As for `O=C1CCCCCO1`, the Potency result was “inactive”.

`CC(C)CCCCCCOC(=O)c1ccc(C(=O)OCCCCCCC(C)C)c(C(=O)OCCCCCCC(C)C)c1`: the Potency result is “inactive”.

Consider `CC(C)(C)c1ccc(OCC2CO2)cc1` (configuration not stated), for which the Potency is 12.4 µM (active).

Consider `COC(Cc1ccccc1)OC`, for which the Potency entry is “inactive”.

Turning to `O=C(c1ccccc1)c1ccc2n1CCC2C(=O)O` (configuration not stated), the Potency was 13.3 µM (active).

Take `CC(Cc1cccc(C(F)(F)F)c1)NCCOC(=O)c1ccccc1` (configuration not stated): the Potency result is “inactive”.

`N#CCc1cccc(C(F)(F)F)c1`: the Potency result is “inactive”.

In the case of `SC1CCCC1`, the Potency result was “inactive”.

In the case of `O=C(NS(=O)(=O)/C=C/c1cccs1)c1ccc(F)cc1Br`, the Potency result was “inactive”.

Take `CC(=O)CC(=O)c1ccccc1`: the Potency entry is “inactive”.

On to `COc1ccc([C@@H]2Sc3ccccc3N(CCN(C)C)C(=O)[C@@H]2OC(C)=O)cc1`, for which the Potency result was “inactive”.

Take `CCOC(=O)C1=C(C)NC(C)=C(C(=O)OC)C1c1cccc([N+](=O)[O-])c1` (configuration not stated): the Potency result is “inactive”.

Consider `N#Cc1cc2ccccc2c2ccccc12`, for which the Potency result was “inactive”.

Regarding `CCCCOC(O)CC` (configuration not stated), the Potency entry was “inactive”.

In the case of `CCCCCCCCC(CO)CCCCCC` (configuration not stated), the Potency result is “inactive”.

On to `C1=Cc2ccccc2C1`, for which the Potency result was “inactive”.

With `CN(C)CC/C=C1\c2ccccc2COc2ccccc21`, the Potency result was “inactive”.

For the molecule `CCCCCCCCCCCCCCCBr`, the Potency result was “inactive”.

As to `N#Cc1c(F)cccc1F`, the Potency result was “inactive”.

For `C#CCOC(=O)[C@@H](C)Oc1ccc(Oc2ncc(Cl)cc2F)cc1`, the Potency entry was “inactive”.

As to `CN(C)CCCNCCCN`, the Potency result is “inactive”.

Another assay in a line: qHTS assay to identify small molecule antagonists of the estrogen related receptor (ERR) signaling pathway - cell viability counter screen (AID 1224818). The following applies: ERR reporter cell line viability counter screen; series mostly up to 46.1 µM. In outline: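 Viability of ERR cells, CellTiter-Fluor fluorescence; 17.5 h compound exposure at 37 C, DMSO vehicle; 30 min reagent incubation at 37 C/5% CO2.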
With `O=C(c1ccccc1)c1ccc2n1CCC2C(=O)O` (configuration not stated), the call was inactive.

For `COc1ccc([C@@H]2Sc3ccccc3N(CCN(C)C)C(=O)[C@@H]2OC(C)=O)cc1`, the result was inactive.

In the case of `CCOC(=O)C1=C(C)NC(C)=C(C(=O)OC)C1c1cccc([N+](=O)[O-])c1` (configuration not stated), the result was inactive.

Take `CN(C)CC/C=C1\c2ccccc2COc2ccccc21`: the molecule was called inactive.

The nature of another assay: qHTS assay to identify small molecule antagonists of the estrogen related receptor signaling pathway with the pleiotropic PPARgamma coactivator (PGC) cell viability counter screen (AID 1224822). The following applies: ERR/PGC reporter cell line viability counter screen; series mostly up to 46.1 µM. The gist of the method: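 17.5 h compound treatment of PGC/ERR cells at 37 C; readout CellTiter-Fluor fluorescence; run alongside the PGC/ERR antagonist screen to flag cytotoxic compounds.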
A general note: qHTS replaces the single test concentration by a dilution series.
Turning to `O=C(c1ccccc1)c1ccc2n1CCC2C(=O)O` (configuration not stated), the molecule was classed as inactive.

Regarding `COc1ccc([C@@H]2Sc3ccccc3N(CCN(C)C)C(=O)[C@@H]2OC(C)=O)cc1`, the molecule was classed as inactive.

With `CCOC(=O)C1=C(C)NC(C)=C(C(=O)OC)C1c1cccc([N+](=O)[O-])c1` (configuration not stated), the call was inactive.

Take `CN(C)CC/C=C1\c2ccccc2COc2ccccc21`: the result was inactive.

A further assay in a line: qHTS assay to identify small molecule antagonists of the estrogen related receptor (ERR) signaling pathway from Tox21 library - cell viability counter screen (AID 1224834). Note: nearly all actives have a fitted effect of over 30% in size. Note: potency is the fitted concentration of half-maximal effect. The following applies: ERR reporter cells viability, CellTiter-Fluor, 17.5 h; series mostly up to 92.4 µM. In outline:
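Counter screen run in ERR cells (2,000 cells/well): cells pre-incubated 6 h, then treated with compounds for 17.5 h at 37 C. Fluorescence was read 30 min after CellTiter-Fluor addition.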
As for `CCCCCCOC(=O)CCC`, the Potency result is “inactive”.

Turning to `C=CC(=O)OCC(C)OCC(C)OCC(C)OC(=O)C=C` (configuration not stated), the Potency is 61.1 µM (active).

With `N=C(N=C(N)N)N1CCOCC1`, the Potency result was “inactive”.

Turning to `Cc1ccc(O)c([C@H](CCN(C(C)C)C(C)C)c2ccccc2)c1`, the Potency result is “inactive”.

As for `C1CCC2OC2C1` (configuration not stated), the Potency result is “inactive”.

Take `CCOC(=O)CC(=O)c1cc(F)c(Cl)nc1Cl`: the Potency entry is “inactive”.

Turning to `Cc1cc(C)c(S(=O)(=O)O)cc1N=Nc1cc(S(=O)(=O)O)c2ccccc2c1O`, the Potency is 54.5 µM (active).

As to `Oc1ccc2c(c1)OCO2`, the Potency entry was “inactive”.

As to `CCN(CC)CCOC(=O)C1(c2ccccc2)CCCC1`, the Potency result is “inactive”.

Regarding `CC(C)CCCCCCOC(=O)c1ccc(C(=O)OCCCCCCC(C)C)c(C(=O)OCCCCCCC(C)C)c1`, the Potency result was “inactive”.

On to `CC(C)(C)c1ccc(OCC2CO2)cc1` (configuration not stated), for which the Potency result was “inactive”.

As for `COC(Cc1ccccc1)OC`, the Potency result was “inactive”.

For the molecule `O=C(c1ccccc1)c1ccc2n1CCC2C(=O)O` (configuration not stated), the Potency entry was “inactive”.

Regarding `CC(Cc1cccc(C(F)(F)F)c1)NCCOC(=O)c1ccccc1` (configuration not stated), the Potency entry is “inactive”.

Regarding `N#CCc1cccc(C(F)(F)F)c1`, the Potency entry was “inactive”.

In the case of `SC1CCCC1`, the Potency result is “inactive”.

With `O=C(NS(=O)(=O)/C=C/c1cccs1)c1ccc(F)cc1Br`, the Potency entry is “inactive”.

In the case of `CC(=O)CC(=O)c1ccccc1`, the Potency entry is “inactive”.

With `N#Cc1cc2ccccc2c2ccccc12`, the Potency result was “inactive”.

Regarding `CCCCOC(O)CC` (configuration not stated), the Potency result was “inactive”.

In the case of `CCCCCCCCC(CO)CCCCCC` (configuration not stated), the Potency entry is “inactive”.

Regarding `C1=Cc2ccccc2C1`, the Potency entry is “inactive”.

With `CN(C)CC/C=C1\c2ccccc2COc2ccccc21`, the Potency entry is “inactive”.

`Cc1cc(O)ccc1N`: the Potency was 15.4 µM (active).

In the case of `CCCCCCCCCCCCCCCBr`, the Potency result was “inactive”.

For the molecule `N#Cc1c(F)cccc1F`, the Potency entry is “inactive”.

With `C#CCOC(=O)[C@@H](C)Oc1ccc(Oc2ncc(Cl)cc2F)cc1`, the Potency entry was “inactive”.

Consider `CN(C)CCCNCCCN`, for which the Potency entry was “inactive”.
